Source: the supplement of paper PMC10498489
The whole screen tested about 2,300 compounds, of which about 330 (14%) showed activity. The list is a sample of the results. Values without a mark were called inactive.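 How the source made its calls: active = median modified Z-score above 1.96; inactive = 1.96 or below.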

These compounds were tested on HepG2 Srxn1-GFP reporter cells (+30 nM CDDO-Me) (assay: Srxn1-GFP intensity median modified Z-score relative to plate median; higher = stronger NRF2 / oxidative stress reporter activation, active = hit call of the paper). Conditions: 10 µM; exposure time: 24h.
Procedure, shortened: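 Values give the median, over replicates, of the modified Z-score of GFP intensity on each plate. HepG2 Srxn1-GFP BAC reporter cells were co-treated for 24 h with an NRF2 activator at 30 nM and compound at 10 μM (≤0.1% DMSO) in three replicate plates, then analysed per cell for cytoplasmic GFP on confocal images with at least 100 cells. Scaling used 1.4826 × median absolute deviation.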
In the case of `C[C@@H]1O[C@@H](O[C@H]2[C@@H](Oc3cc(O)c4c(c3)O[C@H](c3ccc(O)cc3)CC4=O)O[C@H](CO)[C@@H](O)[C@@H]2O)[C@H](O)[C@H](O)[C@H]1O` [euspeclibcmpd1504], the “Srxn1-GFP intensity median modified Z-score” value is reported as -0.249.
For `CCCCC(=O)O[C@]1(C(=O)CO)CCC2C3CC=C4CC(=O)CC[C@]4(C)C3[C@@H](O)C[C@@]21C` (stereo partly drawn) [euspeclibcmpd786], the “Srxn1-GFP intensity median modified Z-score” value was -0.698.
With `CC(=O)O[C@H]1CC[C@@]2(C)C(CC[C@]3(C)C2CC=C2C4CC(C)(C)CC[C@]4(C)CC[C@]23C)C1(C)C` (stereo partly drawn) [euspeclibcmpd1641] the “Srxn1-GFP intensity median modified Z-score” value was -0.192.
For `COc1cc(OC)c(C(=O)CCCN2CCCC2)c(OC)c1` [euspeclibcmpd1235], the “Srxn1-GFP intensity median modified Z-score” value was -0.587.
For `COc1ccc2c(c1)OC/C(=C\c1ccc(OC)c(O)c1)C2=O` [euspeclibcmpd1638], the “Srxn1-GFP intensity median modified Z-score” value was 19.3 (active).
With `CNS(=O)(=O)Cc1ccc2[nH]cc(CCN(C)C)c2c1` [euspeclibcmpd759] the “Srxn1-GFP intensity median modified Z-score” value was -0.145.
In the case of `Cc1noc(C)c1S(=O)(=O)N1CCN(C(=O)C2=COCCO2)CC1`, the “Srxn1-GFP intensity median modified Z-score” value is reported as 1.2.
For `CN1CCN2c3ccccc3Cc3ccccc3C2C1` (stereo not drawn) [euspeclibcmpd961], the “Srxn1-GFP intensity median modified Z-score” value was 0.112.
In the case of `COC(=O)c1c(OC)cc2c(c1C)Oc1c(Cl)c(O)c(Cl)c(C)c1C(=O)O2` [euspeclibcmpd1672], the “Srxn1-GFP intensity median modified Z-score” value is reported as 0.324.
With `NC(=O)c1cc[n+](C=C2CSC3C(NC(=O)Cc4cccs4)C(=O)N3C2C(=O)O)cc1` (stereo not drawn) [euspeclibcmpd1236] the “Srxn1-GFP intensity median modified Z-score” value was -0.488.
`CC1(C)[C@@H]2CC[C@]1(C)C(=O)C2` [euspeclibcmpd42] was tested, and the “Srxn1-GFP intensity median modified Z-score” value was -0.12.
For `CC(C)=CCOc1ccc2c(=O)c(-c3ccccc3)coc2c1`, the “Srxn1-GFP intensity median modified Z-score” value was 0.352.
For `COc1cc(O)c(C(C)=O)c(O)c1` [euspeclibcmpd1561], the “Srxn1-GFP intensity median modified Z-score” value was 1.48.
`O=C(O)Cc1ccccc1Nc1c(Cl)cccc1Cl` [euspeclibcmpd2396] was tested, and the “Srxn1-GFP intensity median modified Z-score” value was 0.438.
`NC(Cc1cc(I)c(Oc2cc(I)c(O)c(I)c2)c(I)c1)C(=O)O` (stereo not drawn) [euspeclibcmpd345] was tested, and the “Srxn1-GFP intensity median modified Z-score” value was -0.572.
In the case of `CCN(CC)CCOC(=O)C(c1ccccc1)c1ccccc1` [euspeclibcmpd520], the “Srxn1-GFP intensity median modified Z-score” value is reported as 0.792.
`CC1(C)CC[C@]2(C(=O)O)CC[C@]3(C)C(=CCC4[C@@]5(C)CC[C@H](O)[C@@](C)(CO)C5CC[C@]43C)C2C1` (stereo partly drawn) [euspeclibcmpd1554] was tested, and the “Srxn1-GFP intensity median modified Z-score” value was -0.176.
`O=C(NCC(O)=NO)c1ccc(Cl)cc1` [euspeclibcmpd774] was tested, and the “Srxn1-GFP intensity median modified Z-score” value was 0.804.
With `CCOC(=O)C1=C(COCCN)N=C(C)C(C(=O)OC)C1c1ccccc1Cl` (stereo not drawn) [euspeclibcmpd713] the “Srxn1-GFP intensity median modified Z-score” value was 22.6 (active).
For `O=c1cc(-c2ccccc2)oc2c(O)c(O)ccc12` [euspeclibcmpd2237], the “Srxn1-GFP intensity median modified Z-score” value was 4.14 (active).
In the case of `CNC(Cc1ccccc1)C(=O)O` (stereo not drawn), the “Srxn1-GFP intensity median modified Z-score” value is reported as 1.21.
For `Cc1nc(COP(=O)(O)O)cc2c1[O][Mn][O]c1c(cc(COP(=O)(O)O)nc1C)CN(CC(=O)O)CCN(CC(=O)O)C2` [euspeclibcmpd2441], the “Srxn1-GFP intensity median modified Z-score” value was 1.06.
With `COC(=O)c1c(C)cc(O)cc1O` [euspeclibcmpd2120] the “Srxn1-GFP intensity median modified Z-score” value was -0.435.
With `CCCCCN(C)CCC(O)(P(=O)(O)O)P(=O)(O)O` [euspeclibcmpd2308] the “Srxn1-GFP intensity median modified Z-score” value was -0.118.
In the case of `CC(C)=CCc1c(O)cc2oc(C)cc(=O)c2c1O` [euspeclibcmpd1412], the “Srxn1-GFP intensity median modified Z-score” value is reported as 1.94.
For `CC1C(=O)CCC2[C@]3(C)CC[C@@]4(C)C5CC(C)(C)CC[C@]5(C)CC[C@]4(C)C3CC[C@]12C` (stereo partly drawn) [euspeclibcmpd1606], the “Srxn1-GFP intensity median modified Z-score” value was -0.261.
In the case of `COc1cc([C@@H]2c3cc4c(cc3C(O[C@@H]3O[C@@H]5CO[C@@H](c6cccs6)OC5[C@H](O)[C@H]3O)C3COC(=O)C32)OCO4)cc(OC)c1O` (stereo partly drawn) [euspeclibcmpd647], the “Srxn1-GFP intensity median modified Z-score” value is reported as 8.51 (active).
In the case of `CC1OC(n2cc(F)c(=O)[nH]c2=O)C(O)C1O` (stereo not drawn) [euspeclibcmpd1997], the “Srxn1-GFP intensity median modified Z-score” value is reported as -0.334.
`O=C1CC(c2ccccc2)Oc2ccccc21` (stereo not drawn) [euspeclibcmpd1376] was tested, and the “Srxn1-GFP intensity median modified Z-score” value was 3.07 (active).
`N=c1[nH]c(=S)c2nc[nH]c2[nH]1` [euspeclibcmpd292] was tested, and the “Srxn1-GFP intensity median modified Z-score” value was 28.2 (active).
`CCCCOc1ccc(CC(O)=NO)cc1` [euspeclibcmpd1071] was tested, and the “Srxn1-GFP intensity median modified Z-score” value was 1.55.
For `C#C[C@]1(O)CCC2C3CCc4cc(OC5CCCC5)ccc4C3CC[C@@]21C` (stereo partly drawn) [euspeclibcmpd466], the “Srxn1-GFP intensity median modified Z-score” value was 0.485.
In the case of `CC(O)Cn1cnc2c1c(=O)n(C)c(=O)n2C` (stereo not drawn) [euspeclibcmpd1230], the “Srxn1-GFP intensity median modified Z-score” value is reported as 0.0469.
In the case of `O=c1c(Cc2c(O)oc3ccccc3c2=O)c(O)oc2ccccc12` [euspeclibcmpd328], the “Srxn1-GFP intensity median modified Z-score” value is reported as -0.0638.
In the case of `CC(C)C=CC=CCC(=O)N[C@@H](CC(N)=O)C(=O)N[C@@H]1C(=O)N[C@H](c2ccc(O)cc2)C(=O)N[C@H](CCCN)C(=O)N[C@H]([C@H](C)O)C(=O)N[C@@H](c2ccc(O)cc2)C(=O)N[C@H](c2ccc(O)cc2)C(=O)N[C@@H]([C@H](C)O)C(=O)N[C@@H](Cc2ccccc2)C(=O)N[C@H](CCCN)C(=O)N[C@@H](c2ccc(O[C@@H]3O[C@H](CO)[C@H](O)[C@@H](O)[C@@H]3O[C@@H]3O[C@H](CO)[C@@H](O)[C@H](O)[C@H]3O)cc2)C(=O)NC(C(C)O)C(=O)N[C@@H](c2ccc(O)cc2)C(=O)NCC(=O)N[C@@H](CC(C)C)C(=O)N[C@H](C)C(=O)N[C@@H](c2ccc(O)c(Cl)c2)C(=O)O[C@@H]1C(N)=O` (stereo partly drawn) [euspeclibcmpd1079], the “Srxn1-GFP intensity median modified Z-score” value is reported as 0.139.
`OC[C@H](O)[C@@H](O)CO` [euspeclibcmpd2221] was tested, and the “Srxn1-GFP intensity median modified Z-score” value was -0.0632.
With `NC(CCC(=O)NC(CS)C(=O)NCC(=O)O)C(=O)O` (stereo not drawn) [euspeclibcmpd132] the “Srxn1-GFP intensity median modified Z-score” value was 1.19.
`C[N+](C)(C)CCCCCC[N+](C)(C)C` [euspeclibcmpd1134] was tested, and the “Srxn1-GFP intensity median modified Z-score” value was -0.198.
For `CCN1CCN(C(=O)NC(C(=O)NC2C(=O)N3C2SC(C)(C)[C@@H]3C(=O)O)c2ccccc2)C(=O)C1=O` (stereo partly drawn) [euspeclibcmpd2069], the “Srxn1-GFP intensity median modified Z-score” value was 0.
For `CC(C)=C1CNC(C(=O)O)C1CC(=O)O` (stereo not drawn) [euspeclibcmpd2009], the “Srxn1-GFP intensity median modified Z-score” value was 0.265.
For `NC(=O)NCCCC(N)C(=O)O` (stereo not drawn) [euspeclibcmpd1533], the “Srxn1-GFP intensity median modified Z-score” value was -0.136.
`COc1ccc(CC(=O)c2ccc(O)cc2O)cc1` [euspeclibcmpd1699] was tested, and the “Srxn1-GFP intensity median modified Z-score” value was 1.77.
With `N#CC(c1ccc(Cl)cc1)c1c(Cl)cc(-n2ncc(=O)[nH]c2=O)cc1Cl` (stereo not drawn) [euspeclibcmpd478] the “Srxn1-GFP intensity median modified Z-score” value was 15 (active).
For `CC(=O)O[C@@H]1CC2C(C)(C)C(=O)C=C[C@]2(C)C2CC[C@@]3(C)[C@H](c4ccoc4)OC(=O)C4O[C@]43[C@@]21C` (stereo partly drawn) [euspeclibcmpd1359], the “Srxn1-GFP intensity median modified Z-score” value was 23.9 (active).
With `CCCCC(CC)CN=C(N)N=C(N)NCCCCCCN=C(N)N=C(N)NCC(CC)CCCC` (stereo not drawn) [euspeclibcmpd2037] the “Srxn1-GFP intensity median modified Z-score” value was 0.191.
In the case of `COc1ccc2cc1Oc1ccc(cc1)C[C@H]1c3c(cc4c(c3Oc3cc5c(cc3OC)CCN(C)[C@@H]5C2)OCO4)CCN1C` [euspeclibcmpd1270], the “Srxn1-GFP intensity median modified Z-score” value is reported as 4.85 (active).
In the case of `COc1ccc(-c2oc3ccccc3c(=O)c2OC)cc1` [euspeclibcmpd1341], the “Srxn1-GFP intensity median modified Z-score” value is reported as 0.287.
For `N=C(N)N=c1[nH]c(CSCCC(=N)NS(N)(=O)=O)cs1` [euspeclibcmpd364], the “Srxn1-GFP intensity median modified Z-score” value was 0.317.
`C=C1CC2C3=CC(C)=C4CC(=O)CC[C@]4(C)C3CC[C@]2(C)[C@@]1(OC(C)=O)C(C)=O` (stereo partly drawn) [euspeclibcmpd860] was tested, and the “Srxn1-GFP intensity median modified Z-score” value was 1.04.
With `Cc1cc(C(C)(C)CC(C)(C)C)ccc1OCCOCC[N+](C)(C)Cc1ccccc1` [euspeclibcmpd556] the “Srxn1-GFP intensity median modified Z-score” value was 24 (active).
For `C[C@]12CCC(=O)CC1=CCC1C2C(=O)C[C@@]2(C)C1CC[C@]2(O)C(=O)CO` (stereo partly drawn) [euspeclibcmpd1248], the “Srxn1-GFP intensity median modified Z-score” value was -0.459.
In the case of `CC=C(c1ccc(O)cc1)C(CC)c1ccc(O)cc1` (stereo not drawn) [euspeclibcmpd93], the “Srxn1-GFP intensity median modified Z-score” value is reported as 0.179.
For `O=c1ccn([C@@H]2O[C@H](CO)[C@@H](O)[C@H]2O)c(=O)[nH]1` [euspeclibcmpd2258], the “Srxn1-GFP intensity median modified Z-score” value was -0.304.
In the case of `CCCCC1=NC2(CCCC2)C(=O)N1Cc1ccc(-c2ccccc2-c2nn[nH]n2)cc1` [euspeclibcmpd676], the “Srxn1-GFP intensity median modified Z-score” value is reported as -0.243.
`O=C(CCc1ccc(O)cc1)c1c(O)cc(O)cc1O[C@@H]1O[C@H](CO)[C@@H](O)[C@H](O)[C@H]1O` [euspeclibcmpd1493] was tested, and the “Srxn1-GFP intensity median modified Z-score” value was -0.343.
In the case of `CCC(C)n1nccc1NC(=O)C(C)N1CCSCC1` (stereo not drawn), the “Srxn1-GFP intensity median modified Z-score” value is reported as 0.365.
`CO[C@H]1CC(O[C@@H]2/C(C)=C/C[C@@H]3C[C@@H](C[C@]4(C=C[C@H](C)[C@@H](C5CCCCC5)O4)O3)OC(=O)C3=CC(C)[C@@H](O)[C@H]4OC/C(=C\C=C\[C@@H]2C)[C@@]34O)O[C@@H](C)C1O[C@H]1C[C@H](OC)[C@@H](O)[C@H](C)O1` (stereo partly drawn) [euspeclibcmpd131] was tested, and the “Srxn1-GFP intensity median modified Z-score” value was 8.87 (active).
With `COc1cc2c(cc1OC)-c1c(oc3cc(O)cc(O)c3c1=O)CO2` [euspeclibcmpd2244] the “Srxn1-GFP intensity median modified Z-score” value was -0.157.
In the case of `N=c1[nH]ccs1` [euspeclibcmpd1106], the “Srxn1-GFP intensity median modified Z-score” value is reported as 0.0281.
With `CCOc1cc(CC(=O)N[C@@H](CC(C)C)c2ccccc2N2CCCCC2)ccc1C(=O)O` [euspeclibcmpd908] the “Srxn1-GFP intensity median modified Z-score” value was 0.187.
`NC(C(=O)C(O)C(O)CO)C(O)O` (stereo not drawn) [euspeclibcmpd1661] was tested, and the “Srxn1-GFP intensity median modified Z-score” value was -0.409.
`C[C@@H]1CC[C@@]2(OC1)O[C@H]1CC3C4CC[C@H]5C[C@@H](O)CC[C@]5(C)C4CC[C@]3(C)[C@H]1[C@@H]2C` (stereo partly drawn) [euspeclibcmpd2432] was tested, and the “Srxn1-GFP intensity median modified Z-score” value was -0.319.
With `CC(C)(O)CC[C@@H](O)[C@](C)(O)[C@@H]1CC[C@@]2(O)C3=C(CC[C@]12C)[C@@]1(C)C[C@H](O)[C@H](O)CC1C(=O)C3` (stereo partly drawn) [euspeclibcmpd1686] the “Srxn1-GFP intensity median modified Z-score” value was 0.91.
For `O=C(C=Cc1ccc(O)c(O)c1)OC(Cc1ccc(O)c(O)c1)C(=O)O` (stereo not drawn) [euspeclibcmpd2083], the “Srxn1-GFP intensity median modified Z-score” value was -0.529.
For `O=c1c(-c2ccc(O)cc2)coc2cc(O)ccc12` [euspeclibcmpd2265], the “Srxn1-GFP intensity median modified Z-score” value was 0.00154.
`CC1=C2CC(=O)C=C[C@]2(C)C2C(C1)C1CC[C@](O)(C(=O)COC(=O)CCC(=O)O)[C@@]1(C)C[C@@H]2O` (stereo partly drawn) [euspeclibcmpd2224] was tested, and the “Srxn1-GFP intensity median modified Z-score” value was -0.845.
For `COc1ccc2[nH]c3cc(Cl)ccc3c(=Nc3cc(CN4CCCC4)c(O)c(CN4CCCC4)c3)c2n1` [euspeclibcmpd1080], the “Srxn1-GFP intensity median modified Z-score” value was 9.12 (active).
With `N[C@@H](CC(=O)N1CCn2c(nnc2C(F)(F)F)C1)Cc1cc(F)c(F)cc1F` [euspeclibcmpd2166] the “Srxn1-GFP intensity median modified Z-score” value was 12.2 (active).
`COc1ccc(-c2cc(=O)c3c(OC)c(OC)c(OC)c(OC)c3o2)cc1OC` [euspeclibcmpd1435] was tested, and the “Srxn1-GFP intensity median modified Z-score” value was 1.9.
`CCC1OC(=O)C(C)C(=O)C(C)[C@@H](OC2O[C@H](C)C[C@H](N(C)C)[C@H]2O)[C@](C)(OC)CC(C)C(=O)C(C)[C@@H]2N(CCCCn3cnc(-c4cccnc4)c3)C(=O)O[C@]12C` (stereo partly drawn) [euspeclibcmpd733] was tested, and the “Srxn1-GFP intensity median modified Z-score” value was -0.17.
For `CCCCNc1ccc(C(=O)OCCOCCOCCOCCOCCOCCOCCOCCOCCOC)cc1` [euspeclibcmpd1214], the “Srxn1-GFP intensity median modified Z-score” value was 5.26 (active).
With `CO[C@@H]1[C@@H](OC(N)=O)[C@@H](O)[C@H](Oc2ccc3c(=O)c(NC(=O)c4ccc(O)c(CC=C(C)C)c4)c(O)oc3c2C)OC1(C)C` [euspeclibcmpd2334] the “Srxn1-GFP intensity median modified Z-score” value was -0.255.
In the case of `CC(=O)OCC(=O)C1CCC2C3CC=C4CC(=O)CC[C@]4(C)C3CC[C@]12C` (stereo partly drawn) [euspeclibcmpd6], the “Srxn1-GFP intensity median modified Z-score” value is reported as -0.444.
